MARV entry inh – inhibitors of Marburg virus binding or cell entry. AID 540276. Marburg virus pseudotyped entry inhibition, cell reporter. Potency, µM (doses to about 37.8 µM), for inactives: at the highest dose activity change, negative = inhibition, actives largely listed as inhibitors. 300,000 compounds, 1.8% hits; calls by dose curve; tested in HEK293 cells; note: potency is the fitted concentration of half-maximal effect; % is set by controls: 0 for no effect and ±100 for the full control effect
CHX counter – affects cycloheximide protein synthesis inhibition readout, counter-screen; AID 2314; cell reporter, cycloheximide protein synthesis inhibition counterscreen; 300,000 compounds, 12% hits; max response, %; in the data active = max response mostly above about 13%, no sharp cut-off; inactive = mostly below about 14%; note: read at 38.3 µM for the half of the compounds with a filed dose; 0% is about no effect
Lassa entry inh – inhibitors of Lassa virus binding or cell entry | Potency, µM (series often up to 37.9 µM), without a hit: at the top dose activity change, negative = inhibition, most hits filed as inhibitors | Lassa virus pseudotype entry inhibition, cell reporter | 300,000 compounds, 1.2% hits; calls by dose curve; tested in HEK293 cells; note: potency is the fitted concentration of half-maximal effect; % is set by controls: 0 for no effect and ±100 for the full control effect; nearly all actives have a fitted effect of over 50% in size
VACV Venus inh – inhibitors of vaccinia virus (Venus reporter). 330,000 compounds, 0.46% hits. AID 720580. Vaccinia virus Venus reporter expression, fluorescence. Potency, µM (top dose mostly 36.5 µM), for inactives: at the highest dose activity change, negative = inhibition, most hits filed as inhibitors; calls by dose curve; tested in A549 cells; note: potency is the fitted concentration of half-maximal effect; % is set by controls: 0 for no effect and ±100 for the full control effect; nearly all actives have a fitted effect of over 30% in size
Vaccinia mCherry – vaccinia inhibition (mCherry reporter); Vaccinia virus mCherry reporter infection, fluorescence; Potency, µM (top dose mostly 36.5 µM), inactives show at the top dose activity change, negative = inhibition, hits mostly inhibitors; 310,000 compounds, 0.63% hits; calls by dose curve; tested in A549 cells; note: potency is the fitted concentration of half-maximal effect; % is set by controls: 0 for no effect and ±100 for the full control effect; nearly all actives have a fitted effect of over 35% in size
Shiga toxin inh – inhibitors of Shiga toxin in Vero cells; Vero cells, Shiga toxin protein synthesis inhibition reporter; inhibition, % at 38.7 µM; 290,000 compounds, 9.2% hits; AID 2315; in the data active = inhibition mostly above about 28%, no sharp cut-off; inactive = mostly below about 43%; note: 0% is about no effect
Starred values were filed as active, the others as inactive; [ ] = remark or other dose. Shown is part of a subset that was picked to be rich in hits.

`O=C(Nc1ccc(F)cc1)Nc1cnccn1` gave MARV entry inh inconclusive, CHX counter 13*, Lassa entry inh 3%[46.1 µM], VACV Venus inh -15%, Vaccinia mCherry -1% and Shiga toxin inh 17.
For COc1ccc2c(c1)NC(=O)CC(c1ccccc1)=N2 the results were MARV entry inh 10%, CHX counter 38*, Lassa entry inh 8% and Shiga toxin inh 66*.
COC(=O)C/C=C/[C@@H](C)[C@@H](/C=N/OC[C@@H](O)COCc1ccco1)OC was read as MARV entry inh -14%[14.2 µM].
`CC(C)C[C@H]1CNC(=S)N1CC1CCN(CCCC2CCCCC2)CC1` gave VACV Venus inh -27% and Vaccinia mCherry -22%.
Screening COc1cc(CNc2ccc3[nH]c(=O)[nH]c3c2)ccc1OCc1ccc(F)cc1 returned CHX counter 31* and Shiga toxin inh 36*.
For COc1cccc(CNCCc2c[nH]c3ccccc23)c1 the results were MARV entry inh 11µM*, CHX counter -10, Lassa entry inh inconclusive, VACV Venus inh -10%, Vaccinia mCherry inconclusive and Shiga toxin inh 3.
For CN(N=Nc1cccc([N+](=O)[O-])c1)c1ccccc1 the results were MARV entry inh inconclusive, CHX counter 57*, Lassa entry inh 1%[46.1 µM], VACV Venus inh -4%, Vaccinia mCherry -4% and Shiga toxin inh 88*.
For CCOC(=O)C1CCCN(C(=O)c2cc3cc4ccc(OC)cc4nc3o2)C1 (configuration not stated) the results were CHX counter 0 and Shiga toxin inh 34.
For N/C(=N\OC(=O)c1ccc(Cl)cc1)c1[nH]ncc1Br the results were CHX counter 64* and Shiga toxin inh 95*.
Screening CCCCCCOC(=O)c1ccc(N)cc1 returned MARV entry inh -5%, CHX counter 42*, VACV Venus inh -9%, Vaccinia mCherry -18% and Shiga toxin inh 69*.
Screening COc1cc(/C=N/NC(=O)c2cccnc2)ccc1OS(=O)(=O)c1ccc(C)cc1 returned MARV entry inh -18%, CHX counter 6, Lassa entry inh 1%, VACV Venus inh 0%, Vaccinia mCherry inactive and Shiga toxin inh 1.
Screening Cc1cc2c(C)nc(-c3ccccc3)nc2o1 returned MARV entry inh 2%[46.1 µM], CHX counter 39*, Lassa entry inh 29%, VACV Venus inh -8%, Vaccinia mCherry -21% and Shiga toxin inh 107*.
Screening N=C1C(c2ccccc2)=C(O)CN1c1cccc(S(=O)(=O)N2CCCCC2)c1 returned CHX counter -1 and Shiga toxin inh -6.
`O=C(Nc1ccc(Br)cc1)C1CCCN(S(=O)(=O)c2ccc(Br)s2)C1` (configuration not stated) gave MARV entry inh inconclusive, Lassa entry inh 2%[46.1 µM], VACV Venus inh -16% and Vaccinia mCherry -19%.
Screening CN(C(=O)c1ccc(COc2ccccc2Br)o1)c1ccccc1 returned MARV entry inh -16%, CHX counter 15*, Lassa entry inh -17% and Shiga toxin inh 27*.
Screening COc1cc(SC)ccc1C(=O)Nc1nc2ccccc2[nH]1 returned MARV entry inh inconclusive, CHX counter -12, Lassa entry inh inconclusive, VACV Venus inh -15%, Vaccinia mCherry -22% and Shiga toxin inh -23.
For CCCC(=O)Nc1ccc2oc(-c3cccnc3)nc2c1 the results were MARV entry inh 0%, CHX counter 25*, Lassa entry inh 2% and Shiga toxin inh 54*.
For O=C(N/N=C/c1ccc2c(c1)OCO2)c1ccc2c(c1)OCO2 the results were MARV entry inh inconclusive, CHX counter 42*, Lassa entry inh -13%[46.1 µM], VACV Venus inh -13%, Vaccinia mCherry inconclusive and Shiga toxin inh 72*.
Screening COc1ccc(CNc2nc(NCc3ccc(OC)cc3)c3ncn(C(C)C)c3n2)cc1 returned CHX counter -3 and Shiga toxin inh -6.
`CC(=O)Nc1ccc(S(=O)(=O)NCc2ccc3c(c2)CCN3C(C)=O)cc1` gave Lassa entry inh 2%[46.1 µM], VACV Venus inh 4% and Vaccinia mCherry -4%.
`CCc1ccc(NC(=O)Cn2nc3c4ccccc4n(Cc4ccccc4)cc-3c2=O)cc1` gave Lassa entry inh 29%[46.1 µM], VACV Venus inh -19% and Vaccinia mCherry -20%.
`COc1ccc(-c2cc(-c3cc(F)ccc3O)[nH]n2)cc1OC` gave MARV entry inh inconclusive, CHX counter 38*, Lassa entry inh -5% and Shiga toxin inh 78*.
For O=C(NC(=S)Nc1ccccc1Cl)C1CC1 the results were CHX counter 45* and Shiga toxin inh 38.
Screening CN(C)c1ccc(N=Nc2ccc(S(=O)(=O)O)cc2)cc1 returned VACV Venus inh 10% and Vaccinia mCherry -25%.
`Cc1ccccc1Cn1ccc(NC(=O)c2cc3ncc(Br)cn3n2)n1` gave CHX counter -1 and Shiga toxin inh -6.
Screening Fc1ccc(CSc2ccc(-c3ccco3)nn2)cc1 returned MARV entry inh -1%, CHX counter 19*, Lassa entry inh -13%, VACV Venus inh -17%, Vaccinia mCherry inactive and Shiga toxin inh 33*.
Screening Cc1cccc(N2CCN(C(=O)CCCCCn3c(=S)[nH]c4ccc(N5CCOCC5)cc4c3=O)CC2)c1C returned CHX counter -3 and Shiga toxin inh -5.
O=C(O)c1cnn(-c2nc(-c3ccc(F)cc3)cs2)c1C(F)(F)F was read as MARV entry inh inconclusive, CHX counter 15, Lassa entry inh -8%[46.1 µM], VACV Venus inh -13%, Vaccinia mCherry -3% and Shiga toxin inh 73*.
CCCSCCCNC(=O)CN1C(=O)COc2ccc(S(=O)(=O)N3CCC(C)CC3)cc21 was read as MARV entry inh -1%[46.1 µM], Lassa entry inh -6%[46.1 µM], VACV Venus inh -6% and Vaccinia mCherry -15%.
`CCN(CC1CCCO1)C(=O)CCc1nnc(Cc2ccc3c(c2)OCO3)o1` (configuration not stated) gave MARV entry inh inconclusive, CHX counter 1, Lassa entry inh 6%[46.1 µM], VACV Venus inh -8%, Vaccinia mCherry -4% and Shiga toxin inh -2.
`O=C(NCCc1ccc(F)cc1)c1cccs1` gave MARV entry inh -12%, CHX counter 26*, Lassa entry inh 11%, VACV Venus inh -15% and Shiga toxin inh 91*.
